Screening results (PubChem)
CSC inhib – cancer stem cell viability inhibitors, primary screen, luminescence. cancer stem cell-like cells viability. inhibition, % at 7.5 µM. actives 1.1% (n = 300,000). AID 2717, 2010; in the data active = inhibition above about 75%; inconclusive = no clear call, values can overlap the other calls; tested in HMLE shEcad cells
Beta cell apopt – inhibitors of cytokine-induced beta cell apoptosis, primary screen, luminescence | INS-1E cytokine-induced death, ATP luminescence, 48 h; percent of positive-control rescue, neutral wells zero | actives 0.8% (n = 300,000) | AID 435005, 2010 | protection from apoptosis, % (test concentration not listed);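 active = Every replicate reaches about 75%, or at least half do and their mean reaches it too, limit read from the data; inconclusive = At least half of replicates reach the limit but their mean does not; inactive = Under half of replicates reach the limit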;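 also: 0% = cytokine-treated negative control wells and 100% = positive control rescue; higher means more ATP so stronger rescue from cytokine killing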
MPTP block – mitochondrial permeability transition pore inhibitors, primary screen, biochemical, isolated mouse mitochondria, absorbance | Ca2+ swelling absorbance, 30 min | inhibition, % at 10 µM | actives 1.4% (n = 360,000) | AID 602449, 2012;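 active = inhibition of 50% or more, scaled per plate between neutral and stimulator controls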;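 also: 0% = DMSO wells given calcium and 100% = 1 mM EGTA wells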
Calb FLC – C. albicans growth inhibition with fluconazole, primary screen, CaCi-2 strain, Alamar Blue fluorescence. C. albicans CaCi-2 (fluconazole-resistant clinical isolate) + fluconazole, 48 h. growth inhibition, % (concentration not given with the values). actives 0.57% (n = 300,000);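 active = growth inhibition above about 58% in most replicates, limit read from the data, passing the limit was not always enough; inconclusive = exactly half the replicates above a set limit; inactive = most replicates below a set limit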;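 also: all wells also contain fluconazole at 8 µg/ml as a sub-toxic cotreatment; 0% = median of DMSO wells and 100% = median of geldanamycin control wells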
Mdm2 MdmX PPI – inhibitors of human Mdm2-MdmX association, primary screen, cell-based, luminescence, split luciferase, SaOS-2, uHTS; Protein Mdm4 (Homo sapiens) + E3 ubiquitin-protein ligase Mdm2 (Homo sapiens), …; SaOS-2 split-luciferase Mdm2/MdmX complementation; inhibition, % at 8 µM; actives 3% (n = 330,000); AID 485346, 2010;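 active = inhibition of at least 50% at 8 µM in the primary screen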
Target sequence (O15151 whole entry, looked up): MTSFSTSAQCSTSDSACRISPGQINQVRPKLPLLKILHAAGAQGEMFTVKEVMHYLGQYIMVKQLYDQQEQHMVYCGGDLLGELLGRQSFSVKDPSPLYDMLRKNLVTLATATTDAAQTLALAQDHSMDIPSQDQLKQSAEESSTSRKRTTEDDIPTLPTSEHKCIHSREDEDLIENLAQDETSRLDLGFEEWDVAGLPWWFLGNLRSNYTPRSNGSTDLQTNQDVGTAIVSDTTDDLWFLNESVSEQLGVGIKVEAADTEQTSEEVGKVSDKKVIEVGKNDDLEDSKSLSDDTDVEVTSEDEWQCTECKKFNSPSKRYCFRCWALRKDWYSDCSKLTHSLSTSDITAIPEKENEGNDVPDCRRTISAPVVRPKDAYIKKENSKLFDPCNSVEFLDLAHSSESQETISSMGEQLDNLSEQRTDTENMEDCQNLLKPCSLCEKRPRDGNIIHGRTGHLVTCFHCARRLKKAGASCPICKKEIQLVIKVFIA
Target sequence (Q00987 whole entry, looked up): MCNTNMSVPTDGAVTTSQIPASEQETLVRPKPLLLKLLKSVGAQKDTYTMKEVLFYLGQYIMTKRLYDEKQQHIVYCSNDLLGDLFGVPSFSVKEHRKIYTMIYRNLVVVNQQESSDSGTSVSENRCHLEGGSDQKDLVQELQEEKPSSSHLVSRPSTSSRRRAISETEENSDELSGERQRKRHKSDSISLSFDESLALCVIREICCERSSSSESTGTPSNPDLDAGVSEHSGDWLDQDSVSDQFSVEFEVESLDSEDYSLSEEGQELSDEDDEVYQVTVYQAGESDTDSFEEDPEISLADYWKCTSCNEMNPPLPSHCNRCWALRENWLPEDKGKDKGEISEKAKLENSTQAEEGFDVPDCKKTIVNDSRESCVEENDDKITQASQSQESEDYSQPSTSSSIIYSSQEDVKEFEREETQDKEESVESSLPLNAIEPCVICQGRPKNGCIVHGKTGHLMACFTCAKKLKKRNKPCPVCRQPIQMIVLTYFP
Mdm2-MdmX conf – Mdm2-MdmX complex disruptors, retested hits, confirmation, luminescence, single concentration | shares compounds with Mdm2 MdmX PPI | Mdm2-MdmX binding, luminescent assay | inhibition, % at 8 µM | actives 55% (n = 10,000) | AID 489028, 2010; in the data active = inhibition above about 40%
FLuc counter – full-length luciferase signal inhibition, confirmation, counter-screen for Mdm2/MdmX interaction inhibitor project, cell-based, single concentration, SaOS-2; shares compounds with Mdm2 MdmX PPI; SaOS-2 full-length luciferase counterscreen, luminescence; inhibition, % at 8 µM; actives 77% (n = 6,200);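 active = mean inhibition at 8 µM reaching about 37%, which flags the compound as non-specific, limit read from the data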;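 also: p53-null SaOS-2 cells with luciferase driven by a doxycycline-inducible promoter; compound on cells about two nights before reading with doxycycline added after day one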
Rh123 counter – fluorescence retest of MPTP screen hits in isolated mitochondria, single concentration; membrane potential, Rhodamine 123 fluorescence; shares compounds with MPTP block; actives 78% (n = 5,000); inhibition, % at 10 µM; in the data active = inhibition above about 22%;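 also: 0% = DMSO vehicle and 100% = positive control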
MPTP swell DR – mitochondrial permeability transition pore inhibitors, dose response, biochemical, absorbance, uHTS hits; shares compounds with MPTP block; isolated mitochondria swelling; IC50, µM; actives 58% (n = 780); in the data active = IC50 below about 20 µM
MPTP counter DR – fluorescent counter-screen in isolated mitochondria, dose response, counter-screen for MPTP inhibitor project, biochemical, fluorescence, uHTS hits | shares compounds with MPTP block | isolated mitochondria counterscreen, fluorescence read-out | IC50, µM | actives 49% (n = 780); in the data active = IC50 below about 80 µM
Active calls of the source: *; i = inactive; ? = inconclusive; . = not tested or not shown; + = active, no number. Hits are enriched below; roughly 4.8% of the tested compounds scored in any of these assays.

SMILES	CSC inhib	Beta cell apopt	MPTP block	Calb FLC	Mdm2 MdmX PPI	Mdm2-MdmX conf	FLuc counter	Rh123 counter	others
Cc1c(CCNC=O)cc(C)c2c3c(oc12)CCCC3	.	.	0	.	.	.	.	.
COc1ccc(C(CNC(=O)c2oc3cc(C)c(Cl)cc3c2C)N2CCCCC2)cc1 (configuration not stated)	11	-3	71*	-4	82*	36	.	-8	MPTP swell DR=i;MPTP counter DR=>80
Cc1ccc(Nc2nc3nonc3[nH]c2=O)cc1Cl	2	20	92*	0	76*	80*	72*	99*
CN(Cc1nc2ccccc2c(=O)[nH]1)C(=O)c1cccc(S(=O)(=O)N2CCCCCC2)c1	.	-1	1	.	13	.	.	.
COc1ccc(Cn2c(=O)[nH]c3cc(C(=O)N4CCN(c5ccc(OC)cc5)CC4)ccc3c2=O)cc1	-10	-2	1	-6	21	.	.	.
Cc1ccc(-n2c(C)cc(C3=NNC(=NC4CC4)SC3)c2C)cc1C	46	21	79*	?	69*	50*	120*	83*
CC(=O)OCCNc1cc(N2CCN(C)CC2)c2noc3c2c1C(=O)c1ccccc1-3	.	.	5	.	.	.	.	.
CC(=O)N1CCC(C(=O)N2c3ccccc3N=C(c3ccc(C(F)(F)F)cc3)C2C(=O)NC(C)(C)C)CC1 (configuration not stated)	.	.	1	.	.	.	.	.
CCC(=O)Nc1cccc(-c2cnc3ccccc3n2)c1	-16	-1	1	32	-18	.	.	.
O=C(Nc1ccc(Cl)c(Cl)c1)Nc1ccon1	47	11	69*	71	56*	66*	56*	103*
Oc1nc(Nc2ccc(Cl)cc2Cl)sc1/C=C1\C=Nc2ccccc21	0	.	96*	-10	86*	34	.	58*
O=C(CN1c2ccccc2Sc2ccccc21)NNC(=S)Nc1ccc(Cl)cc1Cl	?	18	83*	-5	66*	6	.	77*
C/C(=N\NC(=O)c1nnn(-c2nonc2N)c1CSc1ccc(C)cc1)c1cccnc1	.	.	1	.	.	.	.	.
CCCNC(=O)C1(C)CCCN(Cc2ccccc2F)C1 (configuration not stated)	.	.	-1	.	.	.	.	.
C=CC[C@]12C=C(OC)C(=O)C(OC)=C1O[C@@H](c1ccc3c(c1)OCO3)[C@H]2C	-11	-3	0	8	0	.	.	.
COc1ccc(CC2S/C(=N/N=C/c3ccccc3O)NC2=O)cc1 (configuration not stated)	?	57	6	-13	44	.	.	.
CC(C)Oc1cc(F)ccc1-c1cc(C(=O)NCCc2ccncc2)[nH]n1	.	.	-1	.	.	.	.	.
COc1cc(N=Nc2ccccc2C(=O)O)ccc1O	-2	0	1	.	8	.	.	.
O=C(Nc1cccc([N+](=O)[O-])c1)c1cc2ccccc2cc1O	89*	100*	96*	40	93*	75*	31	60*
COc1ccc(-c2csc(NC(=O)c3ccccc3NS(=O)(=O)c3ccc(F)c(F)c3)n2)cc1	114*	87*	92*	45	90*	91*	22	1
O=C(Nc1ccc(Oc2ccc(Cl)cc2)c(Cl)c1)c1cc(I)cc(I)c1O	100*	-2	106*	.	100*	74*	56*	74*
Cc1onc(C(=O)Nc2cccc(C(F)(F)F)c2)c1[N+](=O)[O-]	.	.	-1	4	27	.	.	.
N#C/C(=N/Nc1ccc(S(=O)(=O)N2CCOCC2)cc1)C(N)=O	0	-5	-1	-1	6	.	.	.
COc1ccc(C(=O)NC(=S)Nc2ccccc2N2CCOCC2)cc1Br	37	12	1	6	30	.	.	.
CC(C)S(=O)(=O)c1csc(NC(=O)Nc2cc(Cl)ccc2Cl)c1Cl	66	22	86*	-24	62*	38	93*	76*
SMILES	CSC inhib	Beta cell apopt	MPTP block	Calb FLC	Mdm2 MdmX PPI	Mdm2-MdmX conf	FLuc counter	Rh123 counter	others
CCN=c1scc(-c2ccccc2)n1/N=C/c1ccccn1	29	39	66*	20	85*	66*	127*	46*
CCCCCCc1cc2cc(-c3nnc(-c4ccccc4O)o3)c(=O)oc2cc1O	109*	106*	104*	20	73*	91*	22	5
CCCCCCCCCn1c2c(c(=N)c3c1CCC3)CCC2	56	109*	84*	36	95*	93*	55*	92*
O=C(Nc1ccccc1Cc1ccccc1)c1ccccc1NS(=O)(=O)c1ccc(Cl)s1	+	47	64*	?	93*	92*	21	51*
Cc1ccc(OCc2cc(C(=O)N3CC4C[C@@H]5CC3C[C@H](C4)C5)no2)cc1C	-7	-1	3	0	-24	.	.	.
N#CC(c1ccc(Cl)cc1)c1ccc2c(C(F)(F)F)cc(C(F)(F)F)nc2n1 (configuration not stated)	-13	124*	87*	4	99*	95*	24	108*
Cc1ccc(S(=O)(=O)Nc2ccccc2C(=O)Nc2nc(-c3ccc(F)cc3)cs2)cc1	0	99*	70*	-2	86*	90*	22	14
COC(=O)CSc1ncnc2scc(-c3ccccc3)c12	-8	-6	-1	-17	23	.	.	.
CC(C)(C)OC(=O)NCc1ccc(CNC(=O)c2[nH]cnc2C(=O)N[C@@H](Cc2ccccc2)C(=O)OCc2ccccc2)cc1	1	-4	-1	6	3	.	.	.
